The record followed here is PubChem BioAssay AID2732 (Emory University Molecular Libraries Screening Center, 2010).

About 8,200 (3.7%) of roughly 220,000 compounds were called active. The list comes from a sample in which actives are over-represented; it also holds similar structures and randomly drawn compounds. Unmarked numbers belong to inactive results.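 How the source made its calls: active means compounds that reduced the stress-induced luciferase reporter signal by more than about 70% of percent inhibition (limit read from the data); inactive means the rest.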

The nature of the test: inhibitors of CHOP promoter induction, primary screen, cell-based, unfolded protein response, luciferase reporter (AID 2732).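 Further: 0% = tunicamycin plus vehicle and 100% = wells without tunicamycin.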 The following applies: CHO-K1 CHOP-promoter luciferase, tunicamycin-induced, 15-18 h; at 10 µM; stronger effect = higher value. (In general: Reporter assays use an easily measured gene product as a stand-in for the process of interest.)
As usually defined, the inhibition is the drop in the measured response relative to a control, in per cent. As for `C/C=N/N(c1ccccc1)c1ccccc1`, the inhibition is 12.3%. With `O=C(c1ccc(F)cc1)C1CCN(Cc2cn[nH]c2-c2ccccc2)CC1` the figure was 15.6%; with `CC(C)Cc1nc(N2CCOCC2)c(C#N)c2c1CCC2`, 91.2% (active); with `CCNC(=O)CCc1nc(-c2ccc(C)cc2)no1`, 11.2%. For `CCOC(=O)c1nnn(-c2nonc2OC)c1-c1ccccc1`, the inhibition is 24.9%. As for `Cn1c(SCC(=O)N2CCOCC2)nnc1-c1ccc2ncccc2c1`, the inhibition was -14.7%.

Take `NC(=O)C1=C[C@@H](c2csc3ccccc23)C[C@@H](OCc2ccc(CO)cc2)O1`: the inhibition was 36.3%. With `COCCN(C(=S)Nc1cccc(Cl)c1C)C(C)c1ccco1` (stereo not given) the figure was 42.5%; with `O=[N+]([O-])c1ccc(NCCCN2CCOCC2)c(Cl)c1`, 13%; with `O=C(NC1(C(F)(F)F)NC(=O)N(C2CCCCC2)C1=O)c1ccco1` (stereo not given), 9.81%. Under `O=C(Nc1n[nH]c(C(F)(F)F)n1)c1cccs1` stands 3.43%; under `O=C(NC(=S)Nc1ccc2oc(=O)ccc2c1)c1ccc(-c2cccc(Cl)c2Cl)o1`, 80.2% (active). In the case of `CCn1nccc1C(=O)Nc1ccc(Cl)c(Cl)c1`, the inhibition was 0.72%. In the case of `CCc1cc(Br)ccc1NC(=O)C1CCCO1` (stereo not given), the inhibition was -17.3%. With `Cn1nccc1NS(=O)(=O)c1ccc(F)cc1` the figure was -5.82%. Under `CCOC(=O)c1c(C)[nH]c2c1-c1ccccc1C(=O)C2=O` stands 108% (active); under `CCN(CC)C(=O)c1sc(NC(=O)c2ccco2)c(C#N)c1C`, -5.34%.

Regarding `Cc1cc(C(=O)Nc2ccccc2N2CCOCC2)c2ccccc2n1`, the inhibition is 26.9%. With `CC(C)C(=O)N1CCC2(CC1)Oc1ccc(F)cc1C(=O)C21CC(c2ccccc2)=NO1` (stereo not given) the figure was 19.9%; with `O=C(CN1CCN(c2nc(-c3ccccc3)cs2)CC1)NCc1ccc2c(c1)OCO2`, 63.6%.

Regarding `Cc1ccc2c(c1)c1ncn(Cc3ccc(F)cc3)c(=O)c1n2C`, the inhibition was 21.6%. With `Cc1cc(CO)nn1-c1ccc([N+](=O)[O-])cc1` the figure was 7.27%; with `COc1ccc(CCNC(=O)C(=O)NCC2CCNCC2)cc1OC`, -6.48%. Turning to `Cn1c(=O)c2c(nc(OCc3cccnc3)n2Cc2ccccc2)n(C)c1=O`, the inhibition is 7.91%. As for `O=C(Cc1ccccc1)N1N=C(c2ccncc2)CC1(O)C(F)(F)F` (stereo not given), the inhibition was 4.37%. `CCCCOc1ccc(CON(C(C)=O)C(C)=O)cc1Cl`: the inhibition is 10.1%.

As to `Cc1cccc(NC(=O)c2sc(-c3ccccc3)nc2-c2ccc([N+](=O)[O-])cc2)c1`, the inhibition is 31.6%. With `COc1ccccc1C1C2=C(COC2=O)Nc2cc3c(cc21)OCO3` (stereo not given) the figure was 23.1%. `NNC(=O)c1ccc(COCC(F)(F)C(F)F)cc1`: the inhibition is -2.57%.

As to `CCc1nnc(NS(=O)(=O)c2ccc(N=Cc3c(C)[nH]n(-c4ccc(C)cc4)c3=O)cc2)s1`, the inhibition is -15.8%.

As to `Cc1nc(C)c2c(c1C(F)(F)F)-c1ccccc1C2(F)F`, the inhibition was 84.7% (active).

As to `O=C(Nc1cccnc1Oc1ncnc2cc(Cl)ccc12)c1ccc(F)cc1`, the inhibition is -24.4%. For the compound `CCCCN1C(=O)/C(=C/C=C2/C=Cc3ccccc3N2CC)SC1=S`, the inhibition was 70.5% (active).

In the case of `Cc1ccc(C(=O)N/C(=C/c2ccc(-c3cccc([N+](=O)[O-])c3)o2)C(=O)NCCCN(C)C)cc1`, the inhibition was 8.44%. In the case of `C#CCNc1ccc(C(=O)OCC)cc1`, the inhibition was -15.6%. Under `O=C(O)CC1=C(Nc2ccccc2)C(=O)N(c2ccccc2)C1c1ccc(Cl)cc1` (stereo not given) stands 8.1%; under `CCCCCCCC(=O)NC(Nc1ccccc1OC)C(Cl)(Cl)Cl` (stereo not given), 87.9% (active); under `COCCn1c(=NC(=O)c2ccccc2[N+](=O)[O-])sc2cc(S(C)(=O)=O)ccc21`, -7.33%. In the case of `O=C(Nc1nnc(Cc2ccc(Cl)cc2)s1)c1ccncc1`, the inhibition was 2.85%.

In the case of `CCn1c2ccccc2c2cc(NC(=O)CNC)ccc21`, the inhibition is 5.95%. Under `Brc1ccc2c(c1)[C@H]1OCC[C@H]1[C@@H](c1cccs1)N2` stands 39.4%; under `COc1ccc(N2CCN(c3ccc([N+](=O)[O-])nc3)CC2)cc1`, 10.8%; under `CO/N=C(/CS(=O)(=O)c1ccc(Br)cc1)c1ccc(OC)cc1`, 83% (active). Under `Cc1cc(NCc2cccnc2)no1` stands 3.98%. `C=C(C)CNC(=S)Nc1ccc(S(=O)(=O)Nc2cnc3ccccc3n2)cc1`: the inhibition is 11.6%. Consider `O=C1C2C3C=CC(C3)C2C(=O)N1c1ccc(S(=O)(=O)Nc2nccs2)cc1` (stereo not given), for which the inhibition was 15.9%. Under `Cc1cc(C)cc(C(=O)NC(=S)Nc2ccc3[nH]c(=O)[nH]c3c2)c1` stands 81.3% (active); under `OC(c1nnc(-c2ccccc2)o1)c1cccs1` (stereo not given), -26.1%; under `CCn1c(CN2C(=O)CSc3ccccc32)n[nH]c1=S`, 11.5%. Consider `O=C(CCCN1C(=O)/C(=C/c2ccccc2)SC1=S)Nc1ccc(O)cc1`, for which the inhibition was 58.8%. On to `Cc1ccc(S(=O)(=O)N2CCN(C(=O)c3cccs3)CC2)cc1`, for which the inhibition was 18.5%. With `O=C(NCC1CCCO1)c1cc(-c2ccccc2)nc2ccccc12` (stereo not given), the inhibition is 1.14%.

Turning to `Cc1nn(Cc2ccc(Cl)c(Cl)c2)c(C)c1NC(=O)c1cc(C2CC2)on1`, the inhibition was 82.7% (active). For the compound `Cc1ccc(-n2ncc3c2ncn2nc(-c4ccco4)nc32)c(C)c1`, the inhibition was 105% (active).

For `CCOC(=O)N1CCN(C(=O)c2ccc(S(=O)(=O)c3ccc(C)cc3)c(NC(C)=O)c2)CC1`, the inhibition is 33.2%. Under `N#CC(C(=O)c1ccc(S(=O)(=O)N2CCCCCC2)cc1)c1nc2ccccc2[nH]1` (stereo not given) stands 101% (active). With `Cc1ccc(NNC(=O)c2cccs2)cc1Cl`, the inhibition is -7.82%. Take `COc1ccc(-c2nn(-c3ccccc3)cc2/C=C\C(=O)Nc2ccc(C(=O)O)cc2)cc1`: the inhibition is 40.4%. For the compound `COc1cccc(/C=N/Nc2ncc(C(F)(F)F)cc2Cl)c1O`, the inhibition was 46.9%. Turning to `CCN(CC)S(=O)(=O)c1cc([N+](=O)[O-])ccc1N=Nc1c(O)n(C)c2ccccc12`, the inhibition is 39.2%.
